Several values for one entry are separate records, joined by “and”; a condition that tells them apart may be missing. Equal entries are not always repeated. The whole screen tested about 5,500 compounds, of which about 2,000 (36%) were called active. About 18% were inconclusive and are not listed. Rule as the data show it: active = normalized growth mostly below about 0.91 (no sharp cut-off); inconclusive = no clear call, values can overlap the other calls; inactive = mostly above about 0.92. The list shows a part of the results.
Assay: chemical genetic growth profiling, strain panel (AID 1159580);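 also: tested at 20 µM; growth read once vehicle control cultures reached saturation at 30 °C; 1 = growth at the plate median or of vehicle wells; lower values mean less growth of the strain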
Conditions: S. cerevisiae deletion strains, growth OD

Measured: normalized growth

C[C@@H](N)[C@@H](O)c1ccccc1
inactive: locus YAL021C, strain ccr4, active compounds read low 0.991 | locus YAL030W, strain snc1, active compounds read low 0.98 | locus YBL061C, strain skt5, active compounds read low 1.01 | locus YBR009C, strain hhf1, active compounds read low 1 | locus YBR021W, strain FUR4, active compounds read low 1.05 | locus YBR023C, strain chs3, active compounds read low 0.997 | locus YBR171W, strain sec66, active compounds read low 1 | locus YBR229C, strain ROT2, active compounds read low 0.967 | locus YBR231C, strain swc5, active compounds read low 0.969 | locus YBR279W, strain paf1, active compounds read low 1.01 | locus YCL011C, strain gbp2, active compounds read low 0.994 | locus YCL016C, strain dcc1, active compounds read low 0.985 | locus YCL029C, strain bik1, active compounds read low 0.982 | locus YCL069W, strain vba3, active compounds read low 1 | locus YCR088W, strain abp1, active compounds read low 0.992 | locus YDL005C, strain med2, active compounds read low 0.977 | locus YDL035C, strain GPR1, active compounds read low 1 | locus YDL040C, strain nat1, active compounds read low 1 | locus YDL074C, strain BRE1, active compounds read low 1.05 | locus YDL101C, strain DUN1, active compounds read low 0.983 | locus YDL134C, strain PPH21, active compounds read low 0.987 | locus YDL185W, strain tfp1, active compounds read low 0.966 | locus YDL192W, strain arf1, active compounds read low 1.02 | locus YDR001C, strain nth1, active compounds read low 1.01 | locus YDR069C, strain doa4, active compounds read low 0.985 | locus YDR101C, strain arx1, active compounds read low 0.989 | locus YDR137W, strain rgp1, active compounds read low 0.862 | locus YDR150W, strain NUM1, active compounds read low 0.994 | locus YDR159W, strain sac3, active compounds read low 0.949 | locus YDR162C, strain NBP2, active compounds read low 0.951 | locus YDR195W, strain ref2 0.988 | locus YDR297W, strain sur2, active compounds read low 0.994 | locus YDR318W, strain mcm21, active compounds read low 0.978 | locus YDR334W, strain swr1, active compounds read low 0.997 | locus YDR335W, strain msn5, active compounds read low 0.988 | locus YDR388W, active compounds read low 0.994 | locus YDR392W, strain spt3, active compounds read low 0.955 | locus YDR502C, strain sam2, active compounds read low 0.991 | locus YEL003W, strain gim4, active compounds read low 0.995 | locus YEL037C, strain rad23, active compounds read low 1.01 | locus YEL061C, strain CIN8 (second series), active compounds read low 0.993 | locus YEL061C, strain CIN8, active compounds read low 0.987 | locus YER015W, strain faa2, active compounds read low 0.995 | locus YER016W, strain bim1, active compounds read low 0.975 | locus YER110C, active compounds read low 0.974 | locus YER111C, strain swi4, active compounds read low 0.981 | locus YER155C, strain BEM2 (second series), active compounds read low 0.973 | locus YER155C, strain BEM2, active compounds read low 1.02 | locus YER167W, strain BCK2, active compounds read low 0.999 | locus YFR010W, strain ubp6, active compounds read low 1 | locus YGL078C, strain dbp3, active compounds read low 0.991 | locus YGL086W, strain mad1, active compounds read low 1.03 | locus YGL167C, strain pmr1, active compounds read low 0.999 | locus YGL173C, strain kem1, active compounds read low 0.993 | locus YGL227W, strain vid30, active compounds read low 1.01 | locus YGL240W, strain doc1, active compounds read low 1 | locus YGL248W, strain PDE1, active compounds read low 0.974 | locus YGL253W, strain hxk2, active compounds read low 0.99 | locus YGR135W, strain pre9, active compounds read low 0.949 | locus YGR252W, strain gcn5, active compounds read low 0.968 | locus YHR013C, strain ard1, active compounds read low 0.975 | locus YHR027C, strain rpn1, active compounds read low 1 | locus YHR030C, strain SLT2, active compounds read low 1 and 1.03 | locus YHR079C, strain IRE1 (second series), active compounds read low 0.993 | locus YHR079C, strain IRE1, active compounds read low 1.02 | locus YHR094C, strain hxt1, active compounds read low 0.973 | locus YHR129C, strain ARP1, active compounds read low 0.997 | locus YHR142W, strain chs7, active compounds read low 0.971 | locus YHR200W, strain rpn10, active compounds read low 0.997 | locus YIL066C, strain RNR3, active compounds read low 0.966 | locus YIL073C, strain SPO22, active compounds read low 1.03 | locus YIL125W, strain kgd1, active compounds read low 0.986 | locus YIR030C, strain dcg1, active compounds read low 0.999 | locus YJL092W, strain hpr5, active compounds read low 1 | locus YJL095W, strain BCK1 (second series), active compounds read low 0.999 | locus YJL095W, strain BCK1, active compounds read low 0.928 and 1.01 | locus YJL115W, strain asf1, active compounds read low 0.991 | locus YJL129C, strain trk1, active compounds read low 0.992 | locus YJL134W, strain LCB3, active compounds read low 0.988 | locus YJL154C, strain vps35, active compounds read low 0.993 | locus YJL164C, strain tpk1, active compounds read low 1.01 | locus YJL166W, strain qcr8, active compounds read low 0.983 | locus YJL168C, strain set2, active compounds read low 1.01 | locus YJL187C, strain SWE1 (second series), active compounds read low 0.964 | locus YJR043C, strain POL32, active compounds read low 1.01 | locus YJR066W, strain TOR1, active compounds read low 0.942 | locus YJR075W, strain HOC1, active compounds read low 0.984 | locus YKL009W, strain mrt4, active compounds read low 1.04 | locus YKL068W, active compounds read low 0.978 | locus YKL085W, strain MDH1 (second series), active compounds read low 0.998 | locus YKL085W, strain MDH1, active compounds read low 0.998 | locus YKL160W, strain elf1, active compounds read low 0.974 | locus YKR001C, strain vps1, active compounds read low 1.01 | locus YKR026C, strain gcn3, active compounds read low 1.02 | locus YKR091W, strain srl3, active compounds read low 0.987 | locus YLL001W, strain dnm1, active compounds read low 1.01 | locus YLL026W, active compounds read low 0.995 | locus YLL041C, strain sdh2, active compounds read low 1.01 | locus YLR027C, strain aat2, active compounds read low 0.995 | locus YLR039C, strain RIC1, active compounds read low 0.953 | locus YLR058C, strain SHM2, active compounds read low 0.978 | locus YLR102C, strain apc9, active compounds read low 0.99 | locus YLR113W, strain HOG1, active compounds read low 1.03 | locus YLR221C, strain rsa3, active compounds read low 0.994 | locus YLR258W, strain gsy2, active compounds read low 1.01 | locus YLR262C, strain YPT6, active compounds read low 0.927 | locus YLR268W, strain sec22, active compounds read low 0.988 | locus YLR320W, strain mms22, active compounds read low 0.955 | locus YLR330W, strain CHS5, active compounds read low 0.997 | locus YLR342W, strain FKS1 (second series), active compounds read low 1.06 | locus YLR342W, strain FKS1, active compounds read low 0.995 | locus YLR357W, strain rsc2, active compounds read low 0.988 | locus YLR370C, strain arc18, active compounds read low 1 | locus YLR371W, strain rom2, active compounds read low 0.975 | locus YLR384C, strain iki3, active compounds read low 0.977 | locus YLR418C, strain cdc73, active compounds read low 0.939 | locus YML016C, strain PPZ1, active compounds read low 0.994 | locus YML032C, strain rad52, active compounds read low 0.967 | locus YML120C, strain ndi1, active compounds read low 0.992 | locus YML124C, strain tub3, active compounds read low 0.993 | locus YMR058W, strain fet3, active compounds read low 0.972 | locus YMR078C, strain ctf18, active compounds read low 1.01 | locus YMR125W, strain sto1, active compounds read low 0.983 | locus YMR129W, active compounds read low 0.997 | locus YMR205C, strain PFK2, active compounds read low 0.998 | locus YMR223W, strain ubp8, active compounds read low 0.964 | locus YMR231W, strain pep5, active compounds read low 1 | locus YMR263W, strain SAP30, active compounds read low 0.987 | locus YMR307W, strain GAS1, active compounds read low 1.09 | locus YNL067W, strain RPL9B, active compounds read low 0.975 | locus YNL071W, strain lat1, active compounds read low 0.989 | locus YNL153C, strain GIM3, active compounds read low 0.974 | locus YNL183C, strain NPR1, active compounds read low 0.929 | locus YNL209W, strain ssb2, active compounds read low 1.01 | locus YNL233W, strain BNI4, active compounds read low 1 | locus YNL248C, strain rpa49, active compounds read low 0.99 | locus YNL250W, strain rad50, active compounds read low 0.992 | locus YNL271C, strain bni1, active compounds read low 0.995 | locus YNL298W, strain CLA4, active compounds read low 0.982 | locus YNL307C, strain MCK1, active compounds read low 0.984 | locus YNL322C, strain KRE1 (second series), active compounds read low 0.99 | locus YNR049C, strain mso1, active compounds read low 1.01 | locus YNR052C, strain pop2, active compounds read low 0.973 | locus YOL006C, strain TOP1, active compounds read low 1.02 | locus YOL012C, strain htz1 1.02 | locus YOL147C, strain pex11, active compounds read low 0.996 | locus YOR001W, strain rrp6, active compounds read low 1 | locus YOR061W, strain CKA2, active compounds read low 0.98 | locus YOR069W, strain VPS5, active compounds read low 1 | locus YOR070C, strain gyp1, active compounds read low 0.999 | locus YOR080W, strain dia2, active compounds read low 1 | locus YOR083W, strain WHI5, active compounds read low 0.948 | locus YOR106W, strain vam3, active compounds read low 1 | locus YOR136W, strain idh2, active compounds read low 0.993 | locus YOR144C, strain elg1, active compounds read low 0.989 | locus YOR184W, strain ser1, active compounds read low 1.01 | locus YOR231W, strain MKK1, active compounds read low 1.01 | locus YOR265W, strain rbl2, active compounds read low 0.993 | locus YOR270C, strain vph1, active compounds read low 0.9 | locus YOR290C, strain snf2, active compounds read low 0.993 | locus YOR316C, strain cot1, active compounds read low 0.985 | locus YPL051W, strain arl3, active compounds read low 0.981 | locus YPL078C, strain atp4, active compounds read low 0.98 | locus YPL106C, strain sse1, active compounds read low 1 | locus YPL240C, strain hsp82, active compounds read low 1 | locus YPL241C, strain CIN2, active compounds read low 0.989 | locus YPL256C, strain CLN2, active compounds read low 1.03 | locus YPR119W, strain clb2, active compounds read low 1.01 | locus YPR141C, strain kar3, active compounds read low 0.994 | locus YPR163C, strain tif3, active compounds read low 0.971 | locus YPR167C, strain met16, active compounds read low 1 | strain wtn01, active compounds read low 1.03
active: locus YAL026C, strain drs2, active compounds read low 0.89 | locus YLR262C, strain YPT6 (second series), active compounds read low 0.823
